# Data reported in the supplement of paper PMC10681739.
# Key:
# [1] = target: T1, ETS1 (UniProt P14921); experiment: ETS1 binding intensity (PBM fluorescence), ETS1 alone (arbitrary fluorescence units); higher = stronger binding; details: ETS1 concentration 1 nM; RUNX1 concentration 0 nM
# T1 sequence: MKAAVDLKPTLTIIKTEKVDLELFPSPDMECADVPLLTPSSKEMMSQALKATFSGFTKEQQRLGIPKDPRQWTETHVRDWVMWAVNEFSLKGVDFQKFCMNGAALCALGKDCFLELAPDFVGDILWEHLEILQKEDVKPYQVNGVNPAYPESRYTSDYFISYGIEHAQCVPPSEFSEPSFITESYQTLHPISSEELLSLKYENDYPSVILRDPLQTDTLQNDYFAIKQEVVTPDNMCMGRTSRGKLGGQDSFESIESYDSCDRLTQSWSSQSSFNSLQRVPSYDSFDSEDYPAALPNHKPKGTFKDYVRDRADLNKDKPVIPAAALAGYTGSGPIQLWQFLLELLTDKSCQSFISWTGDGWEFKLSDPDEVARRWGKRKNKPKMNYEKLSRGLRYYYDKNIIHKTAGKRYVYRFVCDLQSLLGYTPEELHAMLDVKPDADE
# [2] = target: RUNX1 (UniProt Q01196); experiment: RUNX1 binding intensity (PBM fluorescence), RUNX1 alone (arbitrary fluorescence units); higher = stronger binding; details: RUNX1 concentration 2 nM; ETS1 concentration 0 nM
# RUNX1, sequence (Q01196 whole entry): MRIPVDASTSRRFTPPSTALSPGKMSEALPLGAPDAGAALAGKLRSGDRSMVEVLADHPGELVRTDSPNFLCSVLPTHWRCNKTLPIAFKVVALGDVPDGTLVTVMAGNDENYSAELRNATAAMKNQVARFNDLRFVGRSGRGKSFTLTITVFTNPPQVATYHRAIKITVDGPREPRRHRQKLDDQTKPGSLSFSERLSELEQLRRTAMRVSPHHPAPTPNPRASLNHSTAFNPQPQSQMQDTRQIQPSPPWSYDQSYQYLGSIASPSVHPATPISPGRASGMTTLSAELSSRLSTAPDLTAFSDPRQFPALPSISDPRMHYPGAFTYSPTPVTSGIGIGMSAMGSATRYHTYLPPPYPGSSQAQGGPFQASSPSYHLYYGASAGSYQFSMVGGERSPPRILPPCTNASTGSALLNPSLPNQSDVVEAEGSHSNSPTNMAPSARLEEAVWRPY
# Method: (§1)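 Cooperative gcPBM on 36-bp genomic probes with neighbouring ETS1 and RUNX1 sites. Recombinant human RUNX1 (2 nM) was incubated alone or with ETS1 (25 nM) and detected with anti-RUNX1 antibody plus Alexa488 secondary. Values are medians over 4 replicate spots; the RUNX1+ETS1 data were normalised to the RUNX1-only data. The probes sit in constant array flanks that are not printed.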
# [3] = target: T1, ETS1; experiment: ETS1 binding intensity (PBM fluorescence) in presence of RUNX1, normalised to ETS1-only experiment (arbitrary fluorescence units); higher = stronger binding; details: ETS1 concentration 1 nM; RUNX1 concentration 25 nM
# [4] = target: RUNX1 (UniProt Q01196); experiment: RUNX1 binding intensity (PBM fluorescence) in presence of ETS1, normalised to RUNX1-only experiment (arbitrary fluorescence units); higher = stronger binding; details: RUNX1 concentration 2 nM; ETS1 concentration 25 nM
# Method: as §1
# 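Throughout, for RUNX1 binding intensity (PBM fluorescence) in presence of ETS1, normalised to RUNX1-only experiment: Full-length recombinant human ETS1 or RUNX1 bound to double-stranded 36-bp genomic probes on microarrays, detected by protein-specific primary antibody and Alexa488 secondary, spot fluorescence as median of four replicate spots.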
# 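Throughout, for RUNX1 binding intensity (PBM fluorescence), RUNX1 alone: Full-length recombinant human RUNX1 bound to double-stranded 36-bp genomic probes on a high-density microarray, scored as Alexa488 fluorescence per spot via anti-RUNX1 antibody, median of four replicate spots.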
Sequence,ETS1 binding intensity [1],RUNX1 binding intensity [2],ETS1 binding intensity [3],RUNX1 binding intensity [4]
GCCGGTGAGGGCGGAAGTGGTAAGACTGACGTGTCC,6840,709,8740,2490
CTGCCCACCGGAAACGATGGCGCGAGGCCGCAGAGC,6160,728,7790,1660
ACCCACCCGGAAGTCCTCCTGGCCCACAAGCTCCGC,2360,992,2270,1630
TTAAGGAGCTTCCGGGGCCGCGGGTAGAGGCGGGTG,629,676,741,1420
ATCTTGGCCCATATCCTGTGGTGTTCTGCTAGAGGT,768,791,843,1290
GGGGAAGAGGGGAGGATGTCTGAGGTTTTAATTGTA,523,861,689,793
GCGAGCACTTCCGGTGTGTGAGCCTGCGGTTGCTAC,7480,845,22400,3050
CAGCCGACTTCCGGGGTGGGGCTTGCTGCCGCAGAG,1760,774,1780,1730
TAGGCTGAAGACTTCCGCCCCGCAGAGGACTTGCCT,1040,839,974,1170
CCCCGGGAAGGGAAGTTTGTGGCGGAGGAGGTTCGT,592,805,589,934
CTGGTTTCCAACATCCTGTGGGCGGCCTGGTTTCAG,1260,785,1270,2210
CAGCTCTCTCGCTTCCTGTGGTGTAAACATGAAGCA,1570,964,1400,1500
CCTGCCTTCCGTCTTCCAGGCAGAACCACAGAGAGG,432,1180,481,1230
AAACCCTGAGTAATCGGAAGTGGTTAGGAGTGAGAG,2190,816,6580,1310
ACACTGAGCTGAACGGAAATGTGGTTCTCACCTCAT,2670,774,3100,1140
TCTGTGACTACGCGGATGTTGTGGGCGGCTACATGC,1000,749,1810,869
GCCTGTCGCAGGAACGGAAGTGGTTACGGCCCTAGT,8480,830,19800,3500
CTCCTTCCTGATCGGGCAGGAACTAACCACAGGAGG,1060,825,2480,1130
CTAACCCTGCTTCCTCTTAGTGGTTTCCCCCAACCT,616,1620,793,3220
GCGAGGAGACAACTTCCTTTTGTGGTCTGACCCTGG,638,857,1590,1970
CGATGCTTCCGGCCTCCTATTGGGTGGTTTCTTGGC,895,789,1050,2040

Sequence,ETS1 binding intensity [1],RUNX1 binding intensity [2],ETS1 binding intensity [3],RUNX1 binding intensity [4]
CCGCCGACACACTTCCGGCGGCCACCACAGGGTATT,3140,795,3660,1910
GGGCCCTTCCTGTGGCGCCTGCCGAGCTGTGGTTGG,388,716,496,1380
CTAACCCTTCTCTTCCTGCAAAAACCACAACAAAGG,640,2250,1720,3580
AGGGTGTGGAGGAAGTGGCTTACAACCACTTTGTCT,1270,764,1500,1090
AGTCCACACTACAGGAAACCACAGGCCTGAGCCCCA,1580,2870,3180,3440
GCAGGGACCGGAAGTCCATGGCTCTGCCGCAACCCT,13400,738,13700,1250
TTTCCACTTCCTGTTCTACTTGTGGCTACTGACTCA,2530,1100,2890,3380
AGGGAAGCAGGAAGTGACTGCGGGAGTGGAGCCGGC,3920,677,3540,1080
CGCCGCTCAACTTCCGGCAACCACAGCTCTCTCTGA,1830,1070,3870,3150
CTTTAAGGAGGCGGAAAAGTTAACCGCGATGGGCAG,533,996,1430,1050
CCGCCCTAGAGCAGGAAATAGCGGTCAGCGCCAGCT,2740,857,7280,1980
CCTCCCTGAGGGGGAAGTGGTTTTTGAGTCTGAGTC,579,859,1190,1020
AGGCCGTGCAGGAAATGAGACCCACAGCCACGTCAC,1800,789,2180,977
AGAAGCAGGCATGCAGGATGTGGTTAGTGCATGGTA,2230,900,17400,3740
AGCTTGACGAAGGCTTCCTGTGGTTTGGGTTGATGT,486,824,964,1530
AACAGTACTTCCGGGGCAAGTGAGCGCCCACAAGGC,934,806,1300,1970
CACCTCCTACTTCCCCCCGCTGATAACCACCAACCC,1700,2990,1790,2830
TGGCTGTGAGCTGCAGGATGTGGTCAGGAGAGGAAG,2180,804,19700,2310
GCCATGGCCACTTCCTGCTTGTAACCACAGCCCAGA,4430,1210,13200,5520
CCTGTACGGAAGCTACTCTGGTTTCATGTGGTTTCA,441,904,654,1030
CAGAACGGTCCCCGGAACACTGCGGTTCCCGCCTGG,357,1040,895,889

Sequence,ETS1 binding intensity [1],RUNX1 binding intensity [2],ETS1 binding intensity [3],RUNX1 binding intensity [4]
TGGGGCTAGGCTTCCGGGGCTCTGCGGTCCTCGGCC,481,662,623,1180
AGGGTTGGGGAGGATGTTGTGGTTATTATTGACATA,845,1570,4990,2840
ATAGAAACTACAGGAAATACTGTGGTCAGGTTTTGA,2770,822,9500,1380
AGACCCGGAAATGGTGGGTGTTTCTTGCAACCACGG,1810,668,2290,1240
GGCAAACAGGAAACACTCCCAGGGCTGTGGGCTCCT,1550,727,1790,1150
CCCGGAAACTCAACTGCCCACTGCTGCGGCCGCCAT,599,1070,708,1090
TTAACCAGACATTTCCTGTGGTCTAAGGTGACCCCA,859,1020,1090,2710
CAAGCTGGCAGGAAGCGCGGTGCAACCACAAGAGTC,1870,765,6690,1260
TACATCTTCAGAGGAAGTGGGTTTGTGTATCTTTGA,2460,786,3750,1380
GAAAACACAGGAAGCCGTCCGCGCAACCGCGTTGCA,1520,840,2160,1150
TGCAATTGGCAGACAGGAAACCGCGGCGTTTTCTGG,5340,764,13500,1440
TCCTTTTCCGGTGGCGGCGCCGCGCGGTGAGGTTGT,754,731,615,1880
ACCGGGTGCTGAGGAGGAAGTGGTTGCTATAACCCC,2350,741,3420,1120
GCCACTTCCTGGAAAACAGTAATTACCACACGTCTC,464,1100,546,2160
CTTCTTTCCAGAGGATGTGGCTTCAGCGGGAGAGCT,1250,817,1830,1030
TACAACTTGCAACGGAAACCACTTCAGGTTCATTAC,1320,847,1280,866
ACAAGAGGAAGTGAGTCTACCCATGATGCGGTCACA,707,891,4460,1440
CCCACTTCCTGTCCCTGCATGCTGTGGGGCAGGCAG,1500,784,1570,2420
GAGCACAGGAAAAGCTGGTGCCAACCACAAGTGCTT,368,815,1130,971
CTTGCCACACTTCCTCTTGTTTTGAACCACTATATT,724,2620,641,4740
GACTCTTCCGGCCCAGAGCTTTCGGAGTGCGGTTGC,399,858,704,2130

Sequence,ETS1 binding intensity [1],RUNX1 binding intensity [2],ETS1 binding intensity [3],RUNX1 binding intensity [4]
CTCACAACTCGCGTCCGGCGGAGACCACAATTCCCG,412,863,530,1230
CTGCCGCTGCCTTCCGCCCCCACACACGCACACCAC,686,1240,741,1640
AGGGCATAAACAGGATGTGGTGTTGGATGAAACCTT,5290,750,7490,1360
AAGGCAAACAGGAAATCATAACCACAAACCAGGAAC,2960,2880,25500,21700
ACCGGATGCCGGGGCACCGCCAGATGTGGCCACGAG,1500,746,1730,941
GCCCGCGGCTCCGGAAGCGGCTGCGGCCCCGACCGG,3000,678,3860,1040
CGAGCAGGAAGTGGCAAGATTTGATAGGCGGTCAGG,1970,739,2940,1450
CTTCATCAACCCATCCTGTCTTGTGGTTAAGTCAAG,392,4120,1700,6360
TGTGTAAGAGGAAACACCAAAACCACAAATATGAAA,736,2080,3280,3530
GCTTCTGAGGAAGTGCGTTTTGTGGGTAGGTGGAGT,706,792,1410,878
GAGTCTACAGCGGAAGCCACCACATGCCCCACCCCC,4820,904,5330,1200
TGACATTTCCGGCCCCACCTCGGCCCGCAGCGCCGC,1180,955,1170,2320
AAACTCCCCCACTTCCGCCCACAGCCCTCTGGGCTT,2010,984,2120,3490
TGGTTCCACCGACCGGAAGGGCCACAAGGATCCCCG,5280,659,5560,1250
AGTCTAACCAACAAAGGATGTGGTAGGTAAAAGGTT,1250,834,2640,959
GTCCTCCACTATTGTTTCCGGCCGCAGCAGAGGCGG,1870,1070,2090,2170
GAAACCGGAAGCGGCGGCTGTCCGCGGTGCCGGCTG,5800,717,6810,1550
CCCAACCATTTCCGCCACACCTCCAACCCACTGCCG,647,2030,542,4660
